# PubChem BioAssay (NCATS)
# Where “and” joins values, the source holds several entries; their conditions need not be identical. Equal entries are not always repeated. Records with an inconclusive call do not appear. Where a call stands in place of a potency, no number is given. Where a structure was tested more than once in an assay, its records may differ in their call. Calls of active or inactive are those of the source. The call rests on the fitted dose curve; in most records, active means well fitted curve in the direction sought with a large enough effect; inconclusive means small, poorly fitted or top-dose-only effect, or another doubt; inactive means no such curve, though single readings can be large; an effect the other way counts as inactive or inconclusive.
# Legend:
# [1] = Primary qHTS for inhibitors of nuclear receptor binding SET domain protein 2 (NSD2) in an isogenic RCH-ACV NSD2 p.E1099K mutant (9B) (AID 1645876); further: nearly all actives have a fitted effect of over 70% in size; further: potency means the concentration at half of the fitted maximal effect
# [2] = Primary qHTS for inhibitors of nuclear receptor binding SET domain protein 2 (NSD2) in an RCH-ACV wild type WT cells (2C) (AID 1645877); further: nearly all actives have a fitted effect of over 70% in size; further: potency means the concentration at half of the fitted maximal effect
# Papain (Carica papaya) = Papain (Carica papaya) (UniProt P00784); test: Primary qHTS assay for inhibitors of the protease papain (AID 1645873);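 further: papain turnover of Z-FR-AMC read as the AMC fluorescence gain over 10 min; series mostly up to about 50 µM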
# [3] = target: Rap guanine nucleotide exchange factor 3 (Homo sapiens) (UniProt O95398); test: Confirmatory qHTS for antagonist of cAMP-regulated guanine nucleotide exchange factor 3 (EPAC1) (AID 1645880); further: nearly all actives have a fitted effect of over 55% in size
# Outline: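 Nucleotide exchange uses 100 nM EPAC1, 250 nM RAP1B-BODIPY-GDP and 50 uM GDP, with compounds in a concentration-titration series. After 5 min at room temperature, fluorescence (480 nm ex/540 nm em) is read every 5 min for 30 min. Data are normalized to control ATA and DMSO.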
# [4] = target: Rap guanine nucleotide exchange factor 3 (Homo sapiens) (UniProt O95398); test: Confirmatory qHTS for agonist of cAMP-regulated guanine nucleotide exchange factor 3 (EPAC1) (AID 1645881);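 further: EPAC1 catalysed release of BODIPY-GDP from Rap1B seen as fluorescence loss; nearly all actives have a fitted effect of over 75% in size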
# Sequence of Papain (Carica papaya) (P00784 whole entry, looked up): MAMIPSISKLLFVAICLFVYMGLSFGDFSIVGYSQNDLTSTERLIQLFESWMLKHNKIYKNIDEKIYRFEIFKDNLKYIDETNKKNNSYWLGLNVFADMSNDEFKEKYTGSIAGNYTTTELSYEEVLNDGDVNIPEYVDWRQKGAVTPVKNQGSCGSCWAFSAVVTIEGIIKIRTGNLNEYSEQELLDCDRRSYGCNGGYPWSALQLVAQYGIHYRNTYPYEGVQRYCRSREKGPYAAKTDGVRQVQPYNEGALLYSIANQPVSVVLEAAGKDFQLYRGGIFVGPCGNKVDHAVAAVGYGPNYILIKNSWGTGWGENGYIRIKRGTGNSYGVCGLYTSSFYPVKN
# Sequence of Rap guanine nucleotide exchange factor 3 (Homo sapiens) (O95398 whole entry, looked up): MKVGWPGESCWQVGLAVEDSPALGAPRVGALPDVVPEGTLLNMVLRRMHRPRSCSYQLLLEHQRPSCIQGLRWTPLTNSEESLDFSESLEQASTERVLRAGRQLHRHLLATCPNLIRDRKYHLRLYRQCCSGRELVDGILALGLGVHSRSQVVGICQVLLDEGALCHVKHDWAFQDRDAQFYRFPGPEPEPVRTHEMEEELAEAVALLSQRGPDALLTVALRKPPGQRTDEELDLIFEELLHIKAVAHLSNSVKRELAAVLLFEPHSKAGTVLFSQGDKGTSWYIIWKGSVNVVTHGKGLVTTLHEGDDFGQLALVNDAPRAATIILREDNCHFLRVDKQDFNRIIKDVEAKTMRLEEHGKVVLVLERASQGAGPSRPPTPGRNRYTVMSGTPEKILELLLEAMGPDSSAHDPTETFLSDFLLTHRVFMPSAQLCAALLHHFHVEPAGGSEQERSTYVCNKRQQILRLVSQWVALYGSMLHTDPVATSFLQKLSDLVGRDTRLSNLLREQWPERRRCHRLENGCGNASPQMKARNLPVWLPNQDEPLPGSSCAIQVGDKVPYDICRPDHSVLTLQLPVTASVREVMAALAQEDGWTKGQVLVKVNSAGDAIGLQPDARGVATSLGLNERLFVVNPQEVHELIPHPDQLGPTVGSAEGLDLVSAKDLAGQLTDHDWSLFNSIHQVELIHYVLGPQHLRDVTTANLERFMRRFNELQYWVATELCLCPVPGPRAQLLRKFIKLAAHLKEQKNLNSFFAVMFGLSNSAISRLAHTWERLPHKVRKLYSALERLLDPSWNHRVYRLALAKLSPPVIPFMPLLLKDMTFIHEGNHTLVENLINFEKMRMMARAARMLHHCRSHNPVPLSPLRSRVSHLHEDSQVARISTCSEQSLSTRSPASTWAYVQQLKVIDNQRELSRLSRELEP
compound,measurement,setting,value
CC(COc1ccccc1)NC(C)C(O)c1ccc(O)cc1 (configuration not stated),Potency,[1],inactive
same,Potency,[2],inactive
CNCCC(Oc1ccc(C(F)(F)F)cc1)c1ccccc1 (configuration not stated),Potency,Papain (Carica papaya),inactive
same,Potency,[2],23.7 µM (active)
O=C(O)c1ccccn1,Potency,[1],inactive
same,Potency,[2],inactive
Cc1cccc(Nc2cc(Cl)nc(SCC(=O)O)n2)c1C,Potency,[1],inactive
same,Potency,[2],inactive
O=C(O)c1ccccc1O,Potency,[1],inactive
same,Potency,[2],inactive
NC(=O)NNc1ccccc1,Potency,[1],inactive
same,Potency,[2],inactive
CC(=O)OCC(=O)[C@@]1(O)CC[C@H]2[C@@H]3CCC4=CC(=O)CC[C@]4(C)[C@H]3C(=O)C[C@@]21C,Potency,Papain (Carica papaya),inactive
same,Potency,[1],inactive
same,Potency,[2],inactive
OCCN1CCN(CCCN2c3ccccc3Sc3ccc(Cl)cc32)CC1,Potency,Papain (Carica papaya),inactive
same,Potency,[1],8.41 µM (active)
same,Potency,[2],9.44 µM (active)
same,Potency,[3],inactive
same,Potency,[4],inactive
CC1=C(C/C=C(\C)CCC[C@H](C)CCC[C@H](C)CCCC(C)C)C(=O)c2ccccc2C1=O,Potency,[1],inactive
same,Potency,[2],inactive
CCOC(CN1CCN(CC(C)C(=O)c2ccccc2)CC1)c1ccccc1 (configuration not stated),Potency,[1],inactive
same,Potency,[2],14.5 µM (active)
O=C1OC(OC(=O)c2cccnc2Nc2cccc(C(F)(F)F)c2)c2ccccc21 (configuration not stated),Potency,[1],inactive
same,Potency,[2],inactive
O=C1N=C(O)CN1/N=C/c1ccc(-c2ccc([N+](=O)[O-])cc2)o1,Potency,Papain (Carica papaya),inactive
same,Potency,[1],inactive
same,Potency,[2],inactive
CCOC(=O)c1ccc(O)cc1,Potency,[1],inactive
same,Potency,[2],inactive
COC(=O)C1=C(C)NC(C)=C(C(=O)OC)C1c1ccccc1[N+](=O)[O-],Potency,Papain (Carica papaya),inactive
Nc1ncnc2c1ncn2[C@@H]1O[C@H](CO)[C@@H](O)[C@H]1O,Potency,Papain (Carica papaya),inactive
same,Potency,[1],9.44 µM (active) and inactive
same,Potency,[2],5.96 µM (active) and inactive
CC(C)c1c(C(=O)Nc2ccccc2)c(-c2ccccc2)c(-c2ccc(F)cc2)n1CC[C@@H](O)C[C@@H](O)CC(=O)O,Potency,Papain (Carica papaya),inactive
O=C(O)COc1nn(Cc2ccccc2)c2ccccc12,Potency,[1],inactive
same,Potency,[2],inactive
CC(=O)Nc1ccc(/C=N/NC(N)=S)cc1,Potency,[1],21.1 µM (active)
same,Potency,[2],16.8 µM (active)
CCCCCCCCCCCCCCCC(=O)NCCO,Potency,[1],inactive
same,Potency,[2],inactive
c1ccc(CN(CC2=NCCN2)c2ccccc2)cc1,Potency,[1],inactive
same,Potency,[2],inactive
CO/N=C(\C(=O)N[C@@H]1C(=O)N2C(C(=O)O)=C(CSc3nc(=O)c(O)nn3C)CS[C@H]12)c1csc(N)n1,Potency,[1],inactive
same,Potency,[2],inactive
C[C@]12C[C@H](O)[C@H]3[C@@H](CCC4=CC(=O)CC[C@@]43C)[C@@H]1CC[C@@H]2C(=O)CO,Potency,Papain (Carica papaya),inactive
CN(C)CCCN1c2ccccc2Sc2ccc(Cl)cc21,Potency,Papain (Carica papaya),inactive
same,Potency,[1],15 µM (active)
same,Potency,[2],13.3 µM (active)
COc1ccc(Cl)cc1C(=O)NCCc1ccc(S(=O)(=O)NC(=O)NC2CCCCC2)cc1,Potency,[1],inactive
NC(=O)c1ncn([C@@H]2O[C@H](CO)[C@@H](O)[C@H]2O)n1,Potency,Papain (Carica papaya),inactive
same,Potency,[2],14.8 µM (active)
CC1(C)S[C@@H]2[C@H](NC(=O)Cc3ccccc3)C(=O)N2[C@H]1C(=O)O (tested in a mixture with another compound),Potency,[1],inactive
Cc1ncc([N+](=O)[O-])n1CC(O)CCl (configuration not stated),Potency,[1],inactive
same,Potency,[2],inactive
CC1=C(/C=C/C(C)=C/C=C/C(C)=C/C(=O)O)C(C)(C)CCC1,Potency,Papain (Carica papaya),inactive
same,Potency,[1],21.1 µM (active)
Cc1ccc2nc(N)[nH]c(=O)c2c1Sc1ccncc1,Potency,[1],2.3 µM (active)
same,Potency,[2],2.05 µM (active)
CCCCCCCCCCCCOS(=O)(=O)O,Potency,[1],inactive
same,Potency,[2],inactive
CSc1ccc2c(c1)C(N1CCN(C)CC1)Cc1ccccc1S2 (configuration not stated),Potency,Papain (Carica papaya),inactive
same,Potency,[1],23.7 µM (active)
same,Potency,[2],15 µM (active)
C/C(=C(\CCOP(=O)(O)O)SC(=O)c1ccccc1)N(C=O)Cc1cnc(C)nc1N,"activity change, negative = viability loss",[1],9.34% [at 4.96 µM] (inactive)
same,"activity change, negative = cell killing",[2],-1.42% [at 4.96 µM] (inactive)
CCN(CC)CCOC(=O)C1(C2CCCCC2)CCCCC1,Potency,Papain (Carica papaya),inactive
same,Potency,[1],inactive
CCOc1nc2cccc(C(=O)O)c2n1Cc1ccc(-c2ccccc2-c2nn[nH]n2)cc1,Potency,[1],inactive
same,Potency,[2],inactive
COc1ccc2cc1Oc1ccc(cc1)C[C@H]1c3c(cc4c(c3Oc3cc5c(cc3OC)CCN(C)[C@@H]5C2)OCO4)CCN1C,Potency,[1],8.41 µM (active) and 9.16 µM (active)
same,Potency,[2],9.44 µM (active) and 9.16 µM (active)
Nc1ccc(S(=O)(=O)NC(=O)c2ccccc2)cc1,Potency,[1],inactive
same,Potency,[2],inactive
C[C@@H]1C[C@H]2[C@@H]3C[C@H](F)C4=CC(=O)C=C[C@]4(C)[C@@]3(F)[C@@H](O)C[C@]2(C)[C@@]1(O)C(=O)CO,Potency,[2],2.7 nM (active) and 5.2 nM (active)
CC(C)(C)c1onc(OCP(=O)(O)O)c1CC(N)C(=O)O (configuration not stated),Potency,Papain (Carica papaya),inactive
